Laboratory results published in PubChem BioAssay (NCATS).
Results filed as inconclusive are left out. The source made the active and inactive calls. Calls follow the shape of the dose curve; as a rule, active = well fitted curve in the direction sought with a large enough effect; inconclusive = small, poorly fitted or top-dose-only effect, or another doubt; inactive = no such curve, though single readings can be large; an effect the other way counts as inactive or inconclusive.

Legend:
[1] = qHTS to identify inhibitors of the type 1 interferon - major histocompatibility complex class I in skeletal muscle: primary screen against the NCATS Pharmaceutical Collection (AID 1347407); conditions: human skeletal muscle cells, IFN-b-induced MHC-I HiBiT luminescence, 24 h; series mostly up to 45.9 µM;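 also: luminescence of HiBiT knocked into endogenous HLA-B as interferon-induced MHC class I level; % is scaled to controls: 0 for no effect and ±100 for the full control effect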
Method in brief: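 A qHTS format is used: 8-point, 1:5 compound series with 46 uM top final concentration, applied alongside 4 ng/ml IFN-beta to HLA-B*08:01-HiBiT knock-in myoblasts. Luminescence is measured after 24 h treatment.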

[2] = target: Protein phosphatase 1D (Homo sapiens) (UniProt O15297); assay: RapidFire Mass Spectrometry qHTS Assay for Modulators of WT P53-Induced Phosphatase 1 (WIP1) (AID 1347424); conditions: WIP1 dephosphorylation of phosphopeptide, RapidFire MS; series mostly up to 63 µM;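 also: amount of dephosphorylated VEPPL-S-QETFS peptide product formed by WIP1; plate controls were DMSO wells for no effect and GSK830371 inhibitor control at 10 µM for full effect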
Method in brief: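 WIP1 (10 nM final) was preincubated 1 h at room temperature with compounds in Tris-HCl pH 7.5, 30 mM MgCl2, TCEP, EGTA, BSA; 2 uM VEPPL-pS-QETFS phosphopeptide was added for 5 min, quenched with formic acid, and dephosphorylated product quantified by RapidFire MS.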

[3] = Primary qHTS for inhibitors of La Crosse Virus (LACV) - induced cell death in SH-SY5Y cells (AID 1508616); conditions: SH-SY5Y LACV cytopathicity rescue, ATP luminescence, 6 d; series mostly up to 4.29 µM;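 also: top concentration of the series differs between compounds; 0% = infected DMSO wells and 100% = uninfected DMSO wells; higher means more rescue of cells from virus-induced death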
Method in brief: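 Luminescent ATP readout (ATPLite 1step, 5 min room temperature) measured rescue from LACV-induced death after 6 days of infection at 0.01 MOI; normalized to infected DMSO wells and uninfected DMSO wells.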

[4] = target: Calcium and integrin-binding protein 1 (Homo sapiens) (UniProt Q99828); assay: Primary qHTS for Identification of Calcium Integrin Binding Protein 1 (CIB1) Competitor (AID 1508620); conditions: CIB1-GST / FITC-alphaIIb peptide fluorescence polarization; series mostly up to 114 µM;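 also: GST tagged CIB1 binding a fluorescein labelled alphaIIb integrin peptide tracer; top concentration of the series differs between compounds; % is scaled to controls: 0 for no effect and ±100 for the full control effect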
Method in brief: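 Fluorescence polarization competition: CIB1-GST (1 uM final) preincubated with compound 15 min at room temperature, then FITC-labeled alphaIIb peptide (100 nM final) added for another 15 min. Polarization read at Ex 480/Em 540.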

[5] = target: Protein phosphatase 1D (Homo sapiens) (UniProt O15297); assay: Rhodamine-PBP qHTS Assay for Modulators of WT P53-Induced Phosphatase 1 (WIP1) (AID 1347425); conditions: recombinant WIP1, Rhodamine-PBP phosphate fluorescence, real-time; series mostly up to 57.5 µM; also: % of control where 0% means no effect
Method in brief: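 Steps: enzyme with Rh-PBP sensor and compounds, room-temperature incubation of 1 hr, baseline read, addition of VEPPL-pS-QETFS (10 uM final), kinetic fluorescence reads at 525/598 nm. Activity equals final minus baseline signal.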

Sequence of Calcium and integrin-binding protein 1 (Homo sapiens) (Q99828 whole entry, looked up): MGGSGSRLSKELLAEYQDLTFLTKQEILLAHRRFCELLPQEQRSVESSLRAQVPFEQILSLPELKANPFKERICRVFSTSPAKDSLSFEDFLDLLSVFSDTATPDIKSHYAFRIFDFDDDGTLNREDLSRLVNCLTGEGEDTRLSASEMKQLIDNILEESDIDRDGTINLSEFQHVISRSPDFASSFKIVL
Sequence of Protein phosphatase 1D (Homo sapiens) (O15297 whole entry, looked up): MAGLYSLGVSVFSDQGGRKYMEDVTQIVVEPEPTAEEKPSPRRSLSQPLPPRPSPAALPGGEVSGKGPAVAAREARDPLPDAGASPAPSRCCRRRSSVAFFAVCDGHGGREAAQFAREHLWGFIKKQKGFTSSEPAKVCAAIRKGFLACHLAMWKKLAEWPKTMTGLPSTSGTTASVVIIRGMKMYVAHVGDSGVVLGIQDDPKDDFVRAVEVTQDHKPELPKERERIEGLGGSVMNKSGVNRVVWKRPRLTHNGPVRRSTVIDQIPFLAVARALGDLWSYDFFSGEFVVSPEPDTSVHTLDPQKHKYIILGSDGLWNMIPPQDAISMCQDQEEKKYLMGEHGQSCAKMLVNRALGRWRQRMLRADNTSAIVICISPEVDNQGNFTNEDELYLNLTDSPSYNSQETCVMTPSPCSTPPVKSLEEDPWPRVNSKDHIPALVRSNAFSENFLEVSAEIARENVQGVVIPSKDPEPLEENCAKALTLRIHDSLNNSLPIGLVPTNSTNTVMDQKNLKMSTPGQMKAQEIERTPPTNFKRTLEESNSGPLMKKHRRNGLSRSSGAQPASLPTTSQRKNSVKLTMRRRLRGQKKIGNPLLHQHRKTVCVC

COc1cc2c(cc1OC)C(=O)C(CC1CCN(Cc3ccccc3)CC1)C2 (configuration not stated)
inactive: Potency [1] | Potency [2] | Potency [3] | Potency [4]

O=C(COc1ccc(Cl)cc1)N1CCN(Cc2ccc3c(c2)OCO3)CC1
inactive: Potency [1] | Potency [2] | outcome [5] | Potency [4]

OC[C@H]1O[C@@H](n2cnc3c(=S)nc[nH]c32)[C@H](O)[C@@H]1O
inactive: Potency [1] | Potency [2] | Potency [3] | Potency [4]

CCn1cc(C(=O)O)c(=O)c2cnc(N3CCCC3)nc21
inactive: activity change, negative = inhibition [1] -17.9% [at 9.18 µM] | activity change, negative = inhibition [2] -0.783% [at 12.6 µM] | Potency [4]

OC[C@@H](O)[C@@H](O[C@@H]1O[C@H](CO)[C@H](O)[C@H](O)[C@H]1O)[C@H](O)[C@@H](O)CO
inactive: Potency [1] | Potency [2] | Potency [3] | Potency [4]

COC(=O)C1=C(C)NC(C)=C(C(=O)O[C@@H]2CCCN(Cc3ccccc3)C2)[C@@H]1c1cccc([N+](=O)[O-])c1
inactive: Potency [1] | Potency [2] | Potency [3] | Potency [4]

CC(=O)Oc1ccc(C(=C2CCCCC2)c2ccc(OC(C)=O)cc2)cc1
inactive: Potency [1] | Potency [2] | Potency [3] | Potency [4]

CCN1CCCC1=O
inactive: Potency [1] | Potency [2] | Potency [4]

NCCc1ccn[nH]1
inactive: Potency [1] | Potency [2] | outcome [5] | Potency [4]

CCCCOc1ccc(OCCCN2CCOCC2)cc1
inactive: Potency [1] | Potency [2] | Potency [3] | Potency [4]

CC(C)N=C(N)/N=C(\N)Nc1ccc(Cl)cc1
inactive: Potency [1] | Potency [2] | Potency [3] | Potency [4]

CCCCCCc1ccc(O)cc1O
inactive: Potency [1] | Potency [2] | Potency [3] | Potency [4]

CC(=O)N/N=C/c1ccc([N+](=O)[O-])o1
inactive: Potency [1] | Potency [2] | outcome [5] | Potency [4]

C#C[C@]1(O)CC[C@H]2[C@@H]3CCc4cc(OC5CCCC5)ccc4[C@H]3CC[C@@]21C
inactive: Potency [1] | Potency [2] | Potency [3] | Potency [4]

NC(CO)(CO)CO
inactive: Potency [1] | Potency [2] | Potency [4]

COC(=O)CCc1ccc(OCC(O)CNC(C)C)cc1 (configuration not stated)
inactive: Potency [1] | Potency [2] | Potency [3] | Potency [4]

O=C1c2ccccc2C(=O)C1c1ccccc1
inactive: Potency [1] | Potency [2] | Potency [3] | Potency [4]

CC(C)(C)CC(C)(C)c1ccc(O)c(Cc2ccc(Cl)cc2Cl)c1
inactive: Potency [1] | Potency [2] | Potency [3] | Potency [4]

Cc1cccn2c(=O)c(-c3nnn[nH]3)cnc12
inactive: Potency [1] | Potency [2] | Potency [3] | Potency [4]

O=C(CCN1CCC(c2ccccc2)C1)c1ccc2c(c1)OCCO2 (configuration not stated)
inactive: Potency [1] | Potency [2] | Potency [4]

CC(Cc1ccccc1)(NC(=O)CN)c1ccccc1 (configuration not stated)
inactive: Potency [1] | Potency [2] | Potency [4]

Cc1ccc(C(=O)C(C)CN2CCCCC2)cc1 (configuration not stated)
inactive: Potency [1] | Potency [2] | outcome [5] | Potency [4]

C[C@H](CCC(=O)O)[C@H]1CC[C@H]2[C@@H]3C(=O)C[C@@H]4CC(=O)CC[C@]4(C)[C@H]3CC(=O)[C@]12C
inactive: Potency [1] | Potency [2] | Potency [3] | Potency [4]

NCCCC[C@H](N[C@@H](CCc1ccccc1)C(=O)O)C(=O)N1CCC[C@H]1C(=O)O
inactive: Potency [1] | Potency [2] | Potency [4]

OC[C@H]1O[C@H](O[C@]2(CCl)O[C@H](CCl)[C@@H](O)[C@@H]2O)[C@H](O)[C@@H](O)[C@H]1Cl
inactive: Potency [1] | Potency [2] | Potency [3] | Potency [4]

CN(C)CCOc1ccccc1Cc1ccccc1
inactive: Potency [1] | Potency [4]

CC(=O)c1ccc2c(c1)N(CCCN1CCC(CCO)CC1)c1ccccc1S2
inactive: Potency [1] | outcome [5] | Potency [3] | Potency [4]

CN1C(CCl)Nc2cc(Cl)c(S(N)(=O)=O)cc2S1(=O)=O (configuration not stated)
inactive: Potency [1] | Potency [2] | Potency [4]

C=CCc1ccc(O)c(OC)c1
inactive: Potency [1] | Potency [2] | Potency [4]

CC(C)(C(=O)c1cccnc1)c1cccnc1
inactive: Potency [1] | outcome [5] | Potency [4]

C[C@@H]1C[C@H]2[C@@H]3C[C@H](F)C4=CC(=O)C(Cl)=C[C@]4(C)[C@@]3(F)[C@@H](O)C[C@]2(C)[C@@]1(O)C(=O)CO
inactive: Potency [1] | outcome [5] | Potency [3] | Potency [4]

CCN1CCC[C@H]1CNC(=O)c1c(OC)ccc(Br)c1OC
inactive: Potency [1] | Potency [3] | Potency [4]

CN1[C@@H]2CC[C@H]1CC(OC(=O)c1c[nH]c3ccccc13)C2 (some centres not stated)
inactive: Potency [1] | outcome [5] | Potency [3] | Potency [4]

Cc1cc(O)c(C(C)C)cc1Cl
inactive: Potency [1] | outcome [5] | Potency [4]

CNC(=O)CN(CCN(CCN(CC(=O)[O-])CC(=O)NC)CC(=O)[O-])CC(=O)[O-].O.[Gd+3]
inactive: Potency [1] | outcome [5] | Potency [3] | Potency [4]
